Screens from PubChem BioAssay.
ALR H2O2 inh = blocks human ALR sulfhydryl oxidase activity; P55789; purified ALR, DTT oxidation, H2O2 HRP-luminol luminescence; inhibition, % (test concentration not listed); 3.8% of 290,000 active;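 active = mean replicate inhibition above about 79%, with every replicate also reaching it, limit read from the data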
Target sequence (P55789 whole entry, looked up): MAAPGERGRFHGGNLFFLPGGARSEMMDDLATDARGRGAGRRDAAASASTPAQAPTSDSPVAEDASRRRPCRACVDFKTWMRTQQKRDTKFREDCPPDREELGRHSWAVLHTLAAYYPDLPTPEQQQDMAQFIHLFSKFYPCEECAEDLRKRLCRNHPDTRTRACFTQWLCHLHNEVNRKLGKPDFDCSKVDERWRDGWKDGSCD
SUMO Mot1 rescue = SUMOylation pathway inhibition by Mot1-301 growth rescue. S. cerevisiae Mot1-301 growth rescue, ATP luminescence, 38.5C; percent above DMSO median, 100 means doubled. growth rescue, % at 18.8 µM. 1% of 320,000 active;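 active = every valid replicate shows activation above 250% relative to neutral control wells; inactive = the rest, any valid replicate at or below 250%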;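 note: OY570 slx delta 5 strain wells were the positive control but not used for scaling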
HIF activator = HIF pathway transcriptional activation | U2OS HRE-luciferase reporter, luminescence; normalized: DMSO 0%, desferrioxamine 100% | activation, % at 7.5 µM (by protocol) | 0.32% of 300,000 active | AID 1910;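 active = mean activation of at least 10% of the iron chelator positive control signal, with at least half of replicates also reaching 10%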
PfM18AAP inh-1 = PfM18AAP enzyme inhibition. inhibition, % at 7.35 µM. AID 1822. 1.2% of 290,000 active. recombinant PfM18AAP, H-Glu-NHMec fluorogenic cleavage;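 active = inhibition above the campaign mean inhibition over all tested compounds plus 3 SD, cut at about 28% in these data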;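 note: 0% = plate median of test compound wells and 100% = 2 mM ZnCl2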
PfM18AAP inh-2 = confirmation of Plasmodium falciparum M18 aspartyl aminopeptidase inhibitors; 28% of 2,400 active; inhibition, % at 7.35 µM; shares compounds with PfM18AAP inh-1; recombinant PfM18AAP, H-Glu-NHMec fluorogenic cleavage;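 active = mean inhibition over replicate wells above the hit cutoff set for the earlier primary screen, cut at about 29% in these data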;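 note: 0% = median of test compound wells and 100% = 2 mM ZnCl2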
CTSL1 confirm = counter-screen for PFM18AAP inhibitors: confirmation of human cathepsin L inhibitors; shares compounds with PfM18AAP inh-1; purified cathepsin L1, Z-Leu-Arg-MCA fluorescence; inhibition, % at 5.96 µM; 2,400 tested, under 10 active;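 active = average inhibition across replicates above the hit cutoff set in the earlier primary screen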;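 note: 0% = median of test compound wells and 100% = Z-Phe-Ala-diazomethylketone 1 µM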
Active calls of the source: *; i = inactive; ? = inconclusive; . = no result given. Shown are actives, neighbours in structure and some others; about 5.3% of the full set was active somewhere.

SMILES | ALR H2O2 inh | SUMO Mot1 rescue | HIF activator | PfM18AAP inh-1 | PfM18AAP inh-2 | CTSL1 confirm
CCc1ccc2[nH]c(C(=O)Nc3ccc(Br)c(C)n3)cc2c1 | . | . | 4 | -1 | . | .
Oc1ccc(Br)cc1CNc1cccc2cccnc12 | . | 1 | 0 | 46* | -3 | 103*
CCN(CCCNC(=O)C1CCCN(S(=O)(=O)CC)C1)c1cccc(C)c1 (stereo not given) | 99* | 6 | 0 | 47* | -40 | -3
Cc1ccc(NC(=S)N(CCN(C)C)Cc2cccs2)c(C)c1 | 6 | 11 | -1 | 36* | 7 | 1
CCn1c(CCc2ccccc2)n[nH]c1=S | 10 | 0 | 0 | 25 | . | .
O=C(c1ccccc1)N1CCN(c2ccc(N3CCOCC3)nn2)CC1 | 0 | 61 | -1 | . | . | .
Cc1ccccc1-c1nc(CS(=O)(=O)CC(=O)NC2CC2)c(C)o1 | 2 | -10 | 0 | -5 | . | .
Cc1cc(C(C)(C)C)cc(C)c1C[n+]1ccc2ccccc2c1 | -13 | 1 | 0 | -8 | . | .
CC(=O)Nc1ccc(S(=O)(=O)NNc2ccc([N+](=O)[O-])cc2)cc1 | 98* | 296* | 1 | 46* | -13 | 2
N#Cc1c(NC(=O)/C=C/c2ccco2)sc2c1CCCC2 | 14 | 115 | 7 | 1 | . | .
CCNc1nc(OCCNS(=O)(=O)c2cc(C)ccc2C)nc(N(C)C)n1 | -1 | 140 | 0 | -4 | . | .
CC(NC(=O)COC(=O)c1ccc([N+](=O)[O-])o1)c1ccccc1 (stereo not given) | -11 | -17 | . | . | . | .
COc1ccccc1OCC(=O)N1CCN(C(=O)c2ccco2)CC1 | -2 | 7 | -1 | -1 | . | .
Cc1ccc(S(=O)(=O)NC(C)C(=O)N2CCOCCOCCOCCOCC2)cc1 (stereo not given) | -8 | -6 | -2 | 1 | . | .
COc1cc(C(=S)N2CCCCC2)ccc1O | 82* | -4 | . | 36* | -22 | -4
Cc1ccc(/C(O)=C2\C(=O)C(=O)N(C)C2c2ccc(Br)cc2)cc1 (stereo not given) | 5 | 6 | -1 | 4 | . | .
Cc1cc(C(=O)NC2CC(C)(C)Cc3c2cnn3-c2cccc(F)c2)nn1C (stereo not given) | 3 | 0 | 0 | 2 | . | .
COc1ccc(/C=C/c2c([N+](=O)[O-])c(=O)n(C)c(=O)n2C)cc1OC | -14 | -15 | 0 | 3 | . | .
CCOC(=O)Cc1csc(NC(=O)NC2(C(F)(F)F)Oc3ccc(Cl)cc3O2)n1 (stereo not given) | ? | 15 | 3 | 97* | 73* | -2
Nc1nncn1C(=O)CCCOc1ccccc1 | 3 | . | -42 | 35* | 50* | -3
CCC1Oc2ccccc2N(CC(=O)NC2CCCC2)C1=O (stereo not given) | -5 | 9 | 1 | 6 | . | .
CCOc1ccc(/C=N/NC(=O)C(=O)N2CCCCCC2)c2ccccc12 | . | . | 3 | 6 | . | .
Cc1ccc(C(=O)NCCSc2ccc(Cl)cc2)cc1S(=O)(=O)Nc1ccccc1 | -4 | 3 | 0 | -7 | . | .
O=C(Nn1cnnc1)C1Cc2ccccc2CN1S(=O)(=O)c1ccc(F)cc1 (stereo not given) | 0 | -12 | 0 | 39* | 33* | -3
CCC(=O)NNc1nc2c(Cl)cccc2s1 | -2 | 13 | 0 | 33* | 19 | -3
SMILES | ALR H2O2 inh | SUMO Mot1 rescue | HIF activator | PfM18AAP inh-1 | PfM18AAP inh-2 | CTSL1 confirm
COc1cccc(-n2cnc3c(sc4nc(N5CCOCC5)c5c(c43)CCCC5)c2=O)c1 | -5 | 1 | -1 | -1 | . | .
Cc1cccc(-c2nc3c(s2)CCc2onc(-c4ccc(Br)cc4)c2-3)c1 | 2 | 84 | 1 | 3 | . | .
O=C(CN1CCN(c2ccc(O)cc2)CC1)N(C1CC1)C1CCS(=O)(=O)C1 (stereo not given) | 99* | 3 | . | . | . | .
COc1cc(OC)cc(C(=O)Nn2cnnc2)c1 | -6 | -8 | 0 | 36* | 30* | 3
Cc1ccc(S(=O)(=O)N2CCCCC2)cc1NC(=O)COC(=O)c1ccc(O)cc1 | -6 | 5 | -1 | -2 | . | .
COc1ccccc1C(O)(C(=O)NNc1ccccc1C)c1ccccc1OC | 6 | 95 | 0 | -9 | . | .
COc1ccc(CCNC(=O)CN2c3cccc4cccc(c34)S2(=O)=O)cc1OC | -34 | 13 | -54 | -3 | . | .
CC(C)(C)OC(=O)N[C@@H](Cc1ccccc1)C(=O)N[C@@H](CO)[C@H](O)[C@@H]1C[C@@H]1C(=O)NC1CCCCC1 | 3 | -20 | . | . | . | .
Cc1cc(C)c2c(N)c(C(=O)NCc3ccco3)sc2n1 | 14 | -6 | 0 | 36* | -55 | -4
CCC(=O)NNc1nc2c(C)cccc2s1 | 13 | 5 | 0 | 48* | 23 | -4
O=C(O)c1ccc2c(c1)C1C=CCC1C(c1ccncc1)N2 (stereo not given) | -17 | 10 | -1 | 37* | 7 | -2
